Compound activity: PubChem BioAssay, National Center for Advancing Translational Sciences (NCATS)
The sample as a whole holds a higher share of hits than the screen did.
Integrin act MD: activates integrin-mediated alleviation for muscular dystrophy; alpha7betagal myoblasts, beta-gal FDG fluorescence, 48 h; hit rate 0.064% among 350,000; AID 624291; Potency, µM (series often up to 38.3 µM), hits mostly activators; also: nearly all actives have a fitted effect of over 60% in size
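alpha7betagal+/- myoblasts (passage 13, 250/well) treated 48 h at 37C with compounds at 1:260 dilution of DMSO stock. Lysed, then beta-galactosidase activity read as FDG fluorescence (ex 480/em 540) after 30 min, with pre-read for autofluorescence.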
ERG Ets-DNA blk: ERG Ets/DNA interaction inhibition. P11308. fluorescence polarization, His-ERG Ets domain / labelled DNA. Potency, µM (titrated, usually from 76.9 µM), usual class: inhibitors. hit rate 0.028% among 370,000; active = well fitted inhibition curve with a large enough effect in the polarisation, with a control signal flat; inconclusive = small, poorly fitted or top-dose-only effect, or effect the other way, or a change in a side signal; inactive = no such curve, though single readings can be large or run the other way; the % refers to the polarisation;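 also: polarization taken with two DNA probes labelled with fluorescein and Texas red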
Target sequence (P11308 whole entry, looked up, the tested form may be a part): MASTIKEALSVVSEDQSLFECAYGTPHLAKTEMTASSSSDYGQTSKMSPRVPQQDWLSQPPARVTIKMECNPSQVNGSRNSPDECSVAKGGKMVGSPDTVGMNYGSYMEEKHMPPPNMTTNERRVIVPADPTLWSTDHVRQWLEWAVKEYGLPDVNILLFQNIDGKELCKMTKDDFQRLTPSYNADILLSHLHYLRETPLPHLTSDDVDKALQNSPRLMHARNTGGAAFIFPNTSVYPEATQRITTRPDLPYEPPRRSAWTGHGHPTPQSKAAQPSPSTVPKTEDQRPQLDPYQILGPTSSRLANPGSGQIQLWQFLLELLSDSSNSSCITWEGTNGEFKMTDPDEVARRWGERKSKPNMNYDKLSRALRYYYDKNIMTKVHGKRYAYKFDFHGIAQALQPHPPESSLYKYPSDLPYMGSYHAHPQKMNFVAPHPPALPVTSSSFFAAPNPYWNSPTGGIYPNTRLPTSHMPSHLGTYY
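His-tagged ERG Ets domain (1 uM in the protein solution; 300mM KCl, 50mM Tris-HCl, 1mM EDTA, 1mM DTT, pH 7.5) received compound, then a probe mix of 5 nM fluorescein-DNA and 100nM Texas-615-DNA. Fluorescence polarization was read for both dyes.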
Giardia killer: Giardia lamblia killing | Giardia lamblia trophozoite viability | activity change, % at 7.66 µM, hits read low | hit rate 0.15% among 340,000 | AID 540267; in the data active = activity change below about -80%; inconclusive = between about -30% and that limit;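 also: parasites exposed to compound for two days anaerobically before the ATP read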
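Media and compound were dispensed first, then trophozoites at 100 cells/well; plates sat 48 hrs at 37 deg C without oxygen before ATP luminescence reagent was added and read after 15-30 min at room temperature.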
Gal4-VP16 FLuc: inhibits Gal4-VP16 luciferase reporter, ROR gamma counter-screen; hit rate 3.5% among 310,000; Drosophila S2 Gal4-VP16 UAS-luciferase, luminescence, 20 h; Potency, µM (doses to about 53.6 µM), most hits filed as inhibitors; AID 2546;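 also: Gal4-VP16 expression switched on by copper sulfate through the metallothionein promoter; nearly all actives have a fitted effect of over 50% in size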
RORgamma inh: blocks mouse ROR gamma transcriptional activity; P51450; Drosophila S2 Gal4-RORgamma UAS-luciferase reporter, 20 h; Potency, µM (titrated, usually from 53.6 µM), hits mostly inhibitors; hit rate 5.4% among 310,000; AID 2551; also: nearly all actives have a fitted effect of over 60% in size
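Stably transfected Drosophila Schneider cells are the test system, with ROR gamma fused to Gal4 and luciferase under UAS control; luminescence is read after 20 hr of 700 uM copper sulfate induction at ambient temperature.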
A number is an active result; - = inactive; ? = inconclusive; . = no result shown; [ ] = dose if it differs, or a comment. Unless noted, calls follow the shape of the dose curve; as a rule, active = well fitted curve in the direction sought with a large enough effect; inconclusive = small, poorly fitted or top-dose-only effect, or another doubt; inactive = no such curve, though single readings can be large; an effect the other way counts as inactive or inconclusive.

SMILES	Integrin act MD	ERG Ets-DNA blk	Giardia killer	Gal4-VP16 FLuc	RORgamma inh
Cc1cc([N+](=O)[O-])nn1CC(=O)NNC(=S)Nc1ccc(F)cc1	-	-	-	?	14µM
COc1cc(Nc2nc3ccccc3nc2NS(=O)(=O)c2ccc([N+](=O)[O-])cc2)cc(OC)c1OC	?	-	-	5µM	4.5µM
COc1cc2nc(NCc3ccccc3)n3nc(-c4ccccc4)nc3c2cc1OC	.	-	.	.	.
COc1ccc(OC)c(S(=O)(=O)Nc2ccc(Oc3ccccc3)cc2)c1	-	-	-	6.3µM	?
Cc1ccc2[nH]c3c(N4CCc5ccccc5C4)ncnc3c2c1	-	-	-	3.2µM	?
Oc1ccc(Cl)cc1C1=Nc2ccccc2N=C(c2ccccc2)C1	.	-	.	.	.
O=C(Nc1ncccc1O)c1ccc2c(c1)OCCO2	-	-	-	.	.
O=C(NC(=S)Nc1nc(-c2ccccc2)cs1)c1cccs1	-	-	-	-	-
COc1ccc(-n2nc(C(=O)N(C)c3cc(Cl)ccc3OC)c3c4ccccc4n(C)c3c2=O)cc1	.	-	.	.	.
FC(F)(F)c1cccc(NC(=S)NNC(=S)Nc2cccc(C(F)(F)F)c2)c1	.	.	.	-	-
Cc1ccc(NC(=S)N2CCN(c3ccccn3)CC2)cc1C	-	-	-	12.6µM	?
Cc1cccc(NC(=S)NNC(=O)CCn2cc(C)cn2)c1	-	-	-	1µM	0.112µM
O=C(Oc1cccc2cccnc12)c1ccco1	-	-	-	4µM	1.6µM
Cn1c(C(C#N)C(=O)Cc2cccc3ccccc23)nc2ccccc21 (centres undefined)	-	-	-	?	0.79µM
O=C(Nc1nccs1)c1ccc(Cl)cc1[N+](=O)[O-]	-	.	-	?	10µM
CC(=O)c1cccc(NC(=O)C2CCN(S(=O)(=O)c3ccc4c(c3)CCCN4C(C)=O)CC2)c1	.	-	.	.	.
Cc1cccc(NC(=S)N(CCCN2CCOCC2)Cc2ccccn2)c1	-	-	-	-	-
CC1(C)OC[C@@H]2O[C@@]3(C(=O)O)OC(C)(C)O[C@@H]3[C@@H]2O1	.	.	.	-	-
CC(=O)Nc1ccc(S(=O)(=O)NNc2ccc([N+](=O)[O-])cc2)cc1	-	-	-	-	-
COc1ccc(S(=O)(=O)N2CCN(C(=O)c3cc(-c4ccc(Br)cc4)n[nH]3)CC2)cc1OC	-	-	-	12.6µM	?
Oc1ccc(Nc2nc(-c3ccc(Cl)cc3)cs2)cc1	.	.	.	14.1µM	?
CCNC(=S)NNC(=O)c1cc(C2CC2)nc2ccccc12	-	-	-	?	0.71µM
CCOc1ccc(NC(=O)C(=O)NCc2ccco2)cc1	.	-	.	.	.
Cc1cc(-c2nnc(SCC(=O)Nc3nc(-c4ccc(Cl)cc4)cs3)o2)no1	?	-	-	?	14µM
CC(C)=NNc1nc(-c2ccccc2)cs1	-	-	-	-	?
SMILES	Integrin act MD	ERG Ets-DNA blk	Giardia killer	Gal4-VP16 FLuc	RORgamma inh
Cc1cccc(NC(=O)c2nc[nH]c2C(=O)N[C@@H](C)C(=O)OC(C)(C)C)c1	-	-	-	7.1µM	3.2µM
CC(=O)c1ccc(N2CCN(S(=O)(=O)c3cc(-c4onc(C)c4C)ccc3C)CC2)cc1	.	-	.	.	.
O=Cc1cn(CCC(=O)O)nc1-c1cccc2ccccc12	-	-	-	11µM	3.2µM
O=C(NCc1cccs1)C1CCC(=O)N(Cc2cccc(C(F)(F)F)c2)C1 (centres undefined)	-	-	-	-	-
NNC(=O)COc1cccc2cccnc12	-	-	-	-	?
c1ccc2nc(SCc3cn4ccccc4n3)cnc2c1	-	-	-	?	?
COc1ccc(/C(O)=C(\C#N)c2nc3ccccc3n2C)cc1OC	-	-	-	17.8µM	7.08µM
Cn1c(SCC(=O)Nc2ccccc2)nc2ccccc2c1=O	-	-	-	?	?
CC1Cc2ccccc2N1c1ncnc2nc[nH]c12 (centres undefined)	-	-	-	-	-
C/C(=N\Nc1ccc(S(=O)(=O)N2CCCCC2)cn1)c1ccc(O)cc1	-	.	-	.	.
O=S(=O)(CC(CN1CCCC1)N1CCCC1)c1ccc2ccccc2c1 (centres undefined)	-[7.66 µM]	-	-	11µM	?
C=CCN1CCN(C(=O)CCc2ccccc2)CC1	-	-	-	-	-
COC(=O)CN1C(C)=Nc2ccc(C)cc2C1c1ccccc1 (centres undefined)	-	-	-	-	-
CNC(=S)Nc1ccccc1-c1ccccc1	-	-	-	?	11.2µM
CCN(CC)C(=O)CSc1n[nH]c(=O)n1CCc1ccccc1	-	-	-	-	-
CCOc1ccc(Oc2cc(NC(=O)c3ccco3)cc([N+](=O)[O-])c2)cc1	-	-	-	?	?
O=c1ccsc2ccccc12	-	-	-	.	.
CCC(=O)c1ccc(OCC(=O)OCC(=O)c2cc(C)n(C)c2C)cc1	-	-	-	1.3µM	0.89µM
O=C(O)c1ccc(NCc2ccc3c(c2)OCO3)cc1	-	-	-	1.3µM	4µM
O=C(COc1ccc(/C=N/NC(=O)c2cc3ccccc3o2)cc1Br)Nc1ccccc1	-	.	-	2.2µM	3.2µM
O=C(NNS(=O)(=O)c1ccc2ccccc2c1)c1cc(-c2ccccn2)nc2ccccc12	-	-	-	7.94µM	-
CC(C)CCNC(=O)c1ccc(Cn2c(SCC(N)=O)nc3ccccc3c2=O)cc1	.	-	.	.	.
COCCCNC(=S)NNC(=O)Cn1nc(C)c(Br)c1C	-	-	-	11.2µM	3.16µM
COc1ccc(C2C3C=CCC(c4cccc(/C=C/c5ccccc5)c4)C3C(=O)N2Cc2ccccc2)cc1Cl (centres undefined)	.	.	-	-	-
CC(C)(C)c1ccccc1NC(=S)NC1CCCC1	?	-	-	3.5µM	4.5µM
SMILES	Integrin act MD	ERG Ets-DNA blk	Giardia killer	Gal4-VP16 FLuc	RORgamma inh
CCCCn1c(NC(=O)C2CCCCC2)nc2ccccc21	-	-	-	2.82µM	1.26µM
O[C@@H]1COC2[C@@H](O)CO[C@@H]21 (some centres undefined)	.	.	.	-	-
CCN1C(=O)/C(=C\c2ccncc2)SC1=Nc1ccc(C)c(C)c1	-	-	-	?	11.2µM
Cc1nn(CCC(=O)NNC(=S)Nc2ccccc2)c(C)c1Br	-	-	-	?	0.316µM
O=C(NCc1ccc(F)cc1)c1ccc2c(c1)S(=O)(=O)c1ccccc1C2=O	-	-	-	.	.
COCC(=O)N(CCc1ccc(OC)cc1)Cc1nc2ccccc2c(=O)[nH]1	-	-	-	7.1µM	5µM
CCCN1CCC(=O)N(CCSc2ccc(Br)cc2)CC1	.	.	-	-	-
O=C(N/N=C/c1ccccn1)c1sc2ccccc2c1Cl	-	-	-	3.16µM	2.82µM
Cc1cn(CC(=O)NCc2ccc(N(C)C)cc2)c(=O)[nH]c1=O	-	-	-	.	.
FC(F)(F)c1cccc(NC(=S)NCc2ccccc2)c1	-	-	-	13µM	4.5µM
O=c1c2oc3ccccc3c2[nH]c(=S)n1-c1ccc(F)cc1	-	-	-	?	3.98µM
Cc1ccc(C2=Nc3ccccc3SC(c3cccc([N+](=O)[O-])c3)C2)cc1 (centres undefined)	-	-	-	13µM	5.6µM
O=C(Nc1cnc2sccn2c1=O)c1ccccc1Cl	-	-	-	?	7.1µM
COc1ccc(Cn2c(SCc3cc(C)ccc3C)nc3cc(OC)c(OC)cc3c2=N)cc1	-	-	-	-	-
